# Rows were chosen to be rich in hits. Some 3.9% of all compounds tested hit in one or more screens of this group.
# SARS 3CLpro inh – SARS-CoV 3CLpro protease inhibition. P0C6X7. recombinant SARS-CoV 3CLpro, quenched FRET peptide cleavage. inhibition, % at 6 µM. 290,000 compounds, 0.14% hits. AID 1706; in the data active = inhibition above about 12%
# Anthrax LF inh2 – inhibitors of Bacillus anthracis lethal factor protease; P15917; 360,000 compounds, 0.12% hits; multiplex microsphere protease cleavage assay, LF; inhibition, % at 10 µM; AID 588501; note: plate controls were buffer without enzyme for full effect and enzyme alone for no effect
# CCHF vOTU inh-1 – CCHFV vOTU protease inhibition | Pep-AMC fluorescence | inhibition, % at 11.5 µM | 370,000 compounds, 0.55% hits; in the data active = inhibition above about 30%; note: 0% = vehicle wells with enzyme and 100% = no enzyme wells
# Autofluor counter – flagged as autofluorescent in microsphere protease counterscreen | compound autofluorescence counterscreen, microsphere flow cytometry; hits give high values | fluorescence intensity (test concentration not listed) | 360,000 compounds, 3.1% hits | AID 624483; in the data active = fluorescence intensity above about 16000; inconclusive = no clear call, values can overlap the other calls
# BoNT A protease – BoNT A light chain protease inhibition; multiplex microsphere protease substrate cleavage, flow cytometry; inhibition, % at 10 µM; 360,000 compounds, 0.17% hits; AID 588499; note: plate controls were buffer without enzyme for full effect and enzyme alone for no effect
# BoNT F protease – BoNT F light chain protease inhibition; inhibition, % at 10 µM; 360,000 compounds, 0.22% hits; Multiplex microsphere protease cleavage assay, flow cytometry; in the data active = inhibition above about 35%, passing the limit was not always enough; inconclusive = no clear call, values can overlap the other calls; note: plate controls were buffer without enzyme for full effect and enzyme alone for no effect
# CCHF vOTU inh-2 – CCHFV vOTU protease inhibition, confirmation. shares compounds with CCHF vOTU inh-1. Recombinant CCHFV vOTU, Pep-AMC fluorescence. inhibition, % at 11.5 µM. 1,900 compounds, 17% hits. AID 686976; in the data active = inhibition above about 30%
# * marks the source's active call; other numbers are inactive results; ? = inconclusive; . = no result given. Cut-off read from the data, not from the text of the source, unless noted: active = inhibition above about 30%; inconclusive = no clear call, values can overlap the other calls; inactive = below that.
SMILES,SARS 3CLpro inh,Anthrax LF inh2,CCHF vOTU inh-1,Autofluor counter,BoNT A protease,BoNT F protease,CCHF vOTU inh-2
Cc1cc2c(N)cccc2nn1,-5,-1,111*,6357,-3,-3,2
CC(C)(C=O)C1=CC(=O)c2ccccc2C1=O,-3,-1,79*,2093,0,-8,-27
Cc1cc(OCc2cc(C(=O)N(C)Cc3nonc3C)no2)cc(C)c1Cl,4,0,31*,5960,-1,-7,1
Cc1cccc(Cn2c(C(=O)OC(C)C)cc3c2ccn3C)c1,3,-3,35*,3041,2,-6,18
Fc1ccc(Nc2nnc(C(F)(F)F)s2)cc1Cl,2,.,16,.,.,.,.
CC(=O)Nc1cccc2c1C(=O)N(c1ccccc1OC(C)=O)C2=O,-1,-1,7,4499,-1,-7,.
Nc1cc(N)nc(SCC(=O)Nc2ccccc2)n1,-2,-1,11,5387,-3,-41,.
CNC(=O)c1csc(-c2ccc(Cl)cc2)n1,3,1,10,3414,1,8,.
C[C@H]1CN([C@@H](C)CO)C(=O)CCCn2nncc2CO[C@@H]1CN(C)C(=O)Cc1ccccc1,.,-1,0,3862,-1,0,.
NC(=O)c1nsc(C(=O)N(Cc2ccc(F)cc2)C(C(=O)NC2CCCC2)c2ccco2)c1N (stereo not drawn),-6,0,-2,3733,4,9,.
Cc1ccc2nc(NC(=O)CSCC(=O)OCC(=O)c3ccccc3)sc2c1,4,-1,35*,8121,0,-6,-4
CC(=O)c1c(C)[nH]c(C(=O)OCC(=O)N2CCc3ccccc3C2)c1C,.,5,-2,5768,0,-12,.
CC1CCN(CC(=O)Nc2ccc(S(=O)(=O)N3CCCC(C)C3)cc2)CC1 (stereo not drawn),0,-9,-7,3576,0,-15,.
CS(=O)(=O)c1ccc(Nc2nc(C(N)CCc3ccccc3)cs2)cc1 (stereo not drawn),.,-6,4,3631,0,2,.
O=C(c1ccc2c(=O)n(Cc3ccccc3)c(=S)[nH]c2c1)N1CCOCC1,-2,1,-4,6499,-2,-2,.
CC1CCCC(NC(=O)COC(=O)COc2cccc(F)c2)C1C (stereo not drawn),.,-4,41*,3431,0,0,-16
CC(C)Oc1cccc(-c2n[nH]c(=S)n2N=Cc2cccc([N+](=O)[O-])c2)c1,.,.,10,.,.,.,.
COc1ccc(NC(=O)C(Cc2ccccc2)n2cccc2)cc1OC (stereo not drawn),-1,-4,-14,3745,-1,-6,.
CCCCCCCCN1C(=O)[C@H](CC(=O)NCc2ccc(OC)c(OC)c2)C[C@@]2(C(=O)OCC)CCCC=C12,.,-3,39*,6088,-1,-2,16
CCCn1nc(C(=O)Nc2cccc(C(=O)OC)c2)c2ccccc2c1=O,1,5,-3,4202,0,2,.
Cc1cc(=O)n(C2CCS(=O)(=O)C2)[nH]1 (stereo not drawn),-2,-7,57*,4620,-1,-5,-18
Nc1scc2c(C(=O)N/N=C/c3ccc(Cl)cc3)nn(-c3ccccc3)c(=O)c12,-1,-6,36*,8722,2,1,64*
CCC(C)(C)c1ccc(OCCCC[n+]2cccc(C)c2)c(C(C)(C)CC)c1,1,-3,40*,1918,0,-6,7
CCCNC(=O)C[C@H]1CC[C@H]2[C@@H](COc3ccc(NC(=O)c4cncs4)cc3C(=O)N2C)O1,.,.,4,.,.,.,.
C=CC[C@H](CC(=O)N(CCO)Cc1ccccc1)C(=O)N[C@H](COC(=O)[C@@H](CC=C)Cc1ccc(F)cc1)Cc1c[nH]c2ccccc12,.,2,31*,3843,0,-11,7
SMILES,SARS 3CLpro inh,Anthrax LF inh2,CCHF vOTU inh-1,Autofluor counter,BoNT A protease,BoNT F protease,CCHF vOTU inh-2
O=C1C=C(Nc2ccccc2)c2ccccc2C1=O,2,-1,55*,3691,-1,-2,73*
Nc1nc(C(c2ccccc2)c2ccccc2)cs1,0,-2,27,5565,2,3,.
Cc1cc(C)c(NC(=O)CNC(=O)COC(=O)C2CCN(c3ccc(C(F)(F)F)cn3)CC2)c(C)c1,1,-4,34*,6900,-4,-3,2
CNc1oc(-c2ccccc2)nc1S(=O)(=O)c1ccc(C)cc1,0,-6,30*,4772,1,7,-15
CCc1nnc(N/N=C/c2ccc(-c3ccc([N+](=O)[O-])cc3)o2)n1N,4,4,65*,2722,8,-3,4
COc1ccc(CCn2c(SCC(=O)Nc3cc(C)on3)nc3ccccc3c2=O)cc1OC,5,-12,0,9724,-1,-6,.
CCCn1nc(NC(=O)c2ccncc2)c2cc3ccccc3nc21,-7,-6,3,5760,0,-6,.
CC1=CC(=O)c2ccccc2C1=O,-4,-7,11,6043,0,-2,.
COC(=O)/C=C1\NC(=O)C(C)S1 (stereo not drawn),1,-3,12,4258,0,-5,.
CC(C)=CCC1=C(OCC(=O)O)C(=O)c2ccccc2C1=O,2,-14,110*,4066,-1,-9,85*
CCOC(=O)Cc1nnc(Nc2cc(C)ccc2C)c2ccccc12,0,-1,31*,2145,1,0,3
COc1cc(C2C(C#N)=C(N)Oc3c2oc(CO)cc3=O)ccc1OC(C)C (stereo not drawn),-3,-1,-5,20218*,?,-2,.
CCOC(=O)c1sc(NC(=O)Nc2cccc(Cl)c2)cc1C,-1,2,30*,11211,2,6,0
COC(=O)CCCn1cc(CN2CC=CS2(=O)=O)nn1,.,.,-3,.,.,.,.
O=C1C(Cl)=C(NCCN2CCOCC2)C(=O)c2ccccc21,1,9,43*,3943,-4,?,62*
CC(=C\c1ccccc1)/C=C1/SC(=S)N(C(C(=O)O)C(C)C)C1=O (stereo not drawn),-1,-2,32*,1999,-1,-7,12
